From PubChem BioAssay (NCATS)
Several values for one entry are separate records, joined by “and”; a condition that tells them apart may be missing. Identical values can stand only once. Results filed as inconclusive are left out. Activity calls are given as the source filed them. Calls follow the shape of the dose curve; as a rule, active = well fitted curve in the direction sought with a large enough effect; inconclusive = small, poorly fitted or top-dose-only effect, or another doubt; inactive = no such curve, though single readings can be large; an effect the other way counts as inactive or inconclusive.

Legend:
NIH3T3 = experiment: Cytotoxic Profiling of Annotated Libraries Using Quantitative High-Throughput Screening (AID 1296008); conditions: Five cell lines viability, CellTiter-Glo ATP luminescence, 48-72 h; max response: stronger effect = lower value; also: nearly all actives have a fitted effect of over 60% in size
Summary of the method: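 Compounds were pin-transferred onto cells and incubated 48 or 72 hr at 37 degree Celsius, 95% humidity. CellTiter-Glo was added, plates sat 10 min at room temperature, then ATP-coupled luminescence was imaged as the viability read-out.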

HACAT = experiment: qHTS assay to identify novel small-molecules to repurpose for Merkel cell carcinoma treatment (AID 1296009); conditions: MCC and control cell lines, CellTiter-Glo viability, 72 h; at 44.8 µM (top of the series) unless noted; also: nearly all actives have a fitted effect of over 60% in size
Summary of the method: (§1)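 qHTS format: cells treated with library compounds in DMSO across 8 (NPC) or 11 (MIPE) concentrations. Readout after 72 hr at 37 degree celsius was CellTiter-Glo luminescence.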

MCC-13 = experiment: as above; conditions: MCC and control cell lines, CellTiter-Glo viability, 72 h; series mostly up to 46 µM
Summary of the method: as §1

MCC-26 = experiment: as above; conditions: MCC and control cell lines, CellTiter-Glo viability, 72 h; series mostly up to 46 µM
Summary of the method: as §1

MKL-1 = experiment: as above; conditions: MCC and control cell lines, CellTiter-Glo viability, 72 h; series mostly up to 46 µM
Summary of the method: as §1

MKL-2 = experiment: as above; conditions: MCC and control cell lines, CellTiter-Glo viability, 72 h; series mostly up to 46 µM
Summary of the method: as §1

UISO = experiment: as above; conditions: MCC and control cell lines, CellTiter-Glo viability, 72 h; series mostly up to 46 µM
Summary of the method: as §1

WaGa = experiment: as above; conditions: MCC and control cell lines, CellTiter-Glo viability, 72 h; series mostly up to 46 µM
Summary of the method: as §1

C33A = experiment: Primary qHTS to identify gynecologic anti-cancer compounds using libraries of approved drugs and bioactive compounds (AID 1345084); conditions: Gynecologic cancer cell panel viability, ATPlite luminescence, 48 h; series mostly up to 57.5 µM; also: nearly all actives have a fitted effect of over 55% in size
Summary of the method: (§2)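 Five-point cytotoxicity, 48 h drug exposure at 37 C, 5% CO2, on cells seeded 16 h beforehand. ATP content read by ATPlite luminescence.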

CAOV3 = experiment: as above; conditions: Gynecologic cancer cell panel viability, ATPlite luminescence, 48 h; series mostly up to 57.5 µM
Summary of the method: as §2

CASKI = experiment: as above; conditions: Gynecologic cancer cell panel viability, ATPlite luminescence, 48 h; series mostly up to 57.5 µM
Summary of the method: as §2

Es-2 = experiment: as above; conditions: Gynecologic cancer cell panel viability, ATPlite luminescence, 48 h; series mostly up to 57.5 µM
Summary of the method: as §2

HeLa = experiment: as above; conditions: Gynecologic cancer cell panel viability, ATPlite luminescence, 48 h; series mostly up to 57.5 µM
Summary of the method: as §2

Hek293T = experiment: as above; conditions: Gynecologic cancer cell panel viability, ATPlite luminescence, 48 h, control line for the selectivity index; series mostly up to 57.5 µM
Summary of the method: as §2

JEG-3 = experiment: as above; conditions: Gynecologic cancer cell panel viability, ATPlite luminescence, 48 h; series mostly up to 57.5 µM
Summary of the method: as §2

OV90 = experiment: as above; conditions: Gynecologic cancer cell panel viability, ATPlite luminescence, 48 h; series mostly up to 57.5 µM
Summary of the method: as §2

PA-1 = experiment: as above; conditions: Gynecologic cancer cell panel viability, ATPlite luminescence, 48 h; series mostly up to 57.5 µM
Summary of the method: as §2

SKOV3 = experiment: as above; conditions: Gynecologic cancer cell panel viability, ATPlite luminescence, 48 h; series mostly up to 57.5 µM
Summary of the method: as §2
% is scaled to controls: 0 for no effect and ±100 for the full control effect.

Cc1oc(=O)oc1COC(=O)[C@@H]1N2C(=O)[C@@H](NC(=O)[C@H](N)c3ccccc3)[C@H]2SC1(C)C
inactive: max response (NIH3T3) -3.48% | outcome (HACAT) | Potency (MCC-13) | Potency (MCC-26) | Potency (MKL-1) | Potency (MKL-2) | Potency (UISO) | Potency (WaGa) | Potency (C33A) | Potency (CAOV3) | Potency (CASKI) | Potency (Es-2) | Potency (HeLa) | Potency (Hek293T) | Potency (JEG-3) | Potency (OV90) | Potency (PA-1) | Potency (SKOV3)

CC(C)(C)c1cc(C=O)cc(C(C)(C)C)c1O
inactive: max response (NIH3T3) 1.57% | outcome (HACAT) | Potency (MCC-13) | Potency (MCC-26) | Potency (MKL-1) | Potency (MKL-2) | Potency (UISO) | Potency (WaGa) | Potency (C33A) | Potency (CAOV3) | Potency (CASKI) | Potency (Es-2) | Potency (HeLa) | Potency (Hek293T) | Potency (JEG-3) | Potency (OV90) | Potency (PA-1) | Potency (SKOV3)

CCCC(=O)O[C@]1(C(=O)COC(=O)CC)CC[C@H]2[C@@H]3CCC4=CC(=O)CC[C@]4(C)[C@H]3[C@@H](O)C[C@@]21C
inactive: max response (NIH3T3) 1.36% | outcome (HACAT) inactive [at 17.4 µM] | Potency (MCC-13) | Potency (MCC-26) | Potency (MKL-1) | Potency (MKL-2) | Potency (UISO) | Potency (WaGa) | Potency (C33A) | Potency (CAOV3) | Potency (CASKI) | Potency (Es-2) | Potency (HeLa) | Potency (Hek293T) | Potency (JEG-3) | Potency (OV90) | Potency (PA-1) | Potency (SKOV3)

COc1cc(C=O)ccc1O
inactive: max response (NIH3T3) -0.279% | outcome (HACAT) | Potency (MCC-13) | Potency (MCC-26) | Potency (MKL-1) | Potency (MKL-2) | Potency (UISO) | Potency (WaGa) | Potency (C33A) | Potency (CAOV3) | Potency (CASKI) | Potency (Es-2) | Potency (HeLa) | Potency (Hek293T) | Potency (JEG-3) | Potency (OV90) | Potency (PA-1) | Potency (SKOV3)

C/C(=N/NC(=O)c1ccncc1)C(=O)O
inactive: max response (NIH3T3) 0.247% | outcome (HACAT) | Potency (MCC-13) | Potency (MCC-26) | Potency (MKL-1) | Potency (MKL-2) | Potency (UISO) | Potency (WaGa) | Potency (C33A) | Potency (CAOV3) | Potency (CASKI) | Potency (Es-2) | Potency (HeLa) | Potency (Hek293T) | Potency (JEG-3) | Potency (OV90) | Potency (PA-1) | Potency (SKOV3)

CCO[C@H](Cc1ccc(OCCc2ccc(OS(C)(=O)=O)cc2)cc1)C(=O)O
inactive: max response (NIH3T3) -1.31% | outcome (HACAT) | Potency (MCC-13) | Potency (MCC-26) | Potency (MKL-1) | Potency (MKL-2) | Potency (UISO) | Potency (WaGa) | Potency (C33A) | Potency (CAOV3) | Potency (CASKI) | Potency (Es-2) | Potency (HeLa) | Potency (Hek293T) | Potency (JEG-3) | Potency (OV90) | Potency (PA-1) | Potency (SKOV3)

CC(=O)[C@H]1CC[C@H]2[C@@H]3C=CC4=CC(=O)CC[C@@]4(C)[C@@H]3CC[C@]12C
inactive: max response (NIH3T3) -20.6% and 1.55% | outcome (HACAT) | Potency (MCC-13) | Potency (MCC-26) | Potency (MKL-1) | Potency (MKL-2) | Potency (UISO) | Potency (WaGa) | Potency (C33A) | Potency (CAOV3) | Potency (CASKI) | Potency (Es-2) | Potency (HeLa) | Potency (Hek293T) | Potency (JEG-3) | Potency (OV90) | Potency (PA-1) | Potency (SKOV3)

COc1cc(C(=O)NC2CCCNC2)cc(OC)c1OC (stereo not given)
inactive: max response (NIH3T3) 4.73% | outcome (HACAT) | Potency (MCC-13) | Potency (MCC-26) | Potency (MKL-1) | Potency (MKL-2) | Potency (UISO) | Potency (WaGa) | Potency (C33A) | Potency (CAOV3) | Potency (CASKI) | Potency (Es-2) | Potency (HeLa) | Potency (Hek293T) | Potency (JEG-3) | Potency (OV90) | Potency (PA-1) | Potency (SKOV3)

O=C1c2ccccc2CCc2ccccc21
inactive: max response (NIH3T3) 0.759% | outcome (HACAT) | Potency (MCC-13) | Potency (MCC-26) | Potency (MKL-1) | Potency (MKL-2) | Potency (UISO) | Potency (WaGa) | Potency (C33A) | Potency (CAOV3) | Potency (CASKI) | Potency (Es-2) | Potency (HeLa) | Potency (Hek293T) | Potency (JEG-3) | Potency (OV90) | Potency (PA-1) | Potency (SKOV3)

C[N+]1(C)CCC(OC(=O)C(O)(c2ccccc2)C2CCCC2)C1 (stereo not given)
inactive: max response (NIH3T3) -0.313% | outcome (HACAT) | Potency (MCC-13) | Potency (MCC-26) | Potency (MKL-1) | Potency (MKL-2) | Potency (UISO) | Potency (WaGa) | Potency (C33A) | Potency (CAOV3) | Potency (CASKI) | Potency (Es-2) | Potency (HeLa) | Potency (Hek293T) | Potency (JEG-3) | Potency (OV90) | Potency (PA-1) | Potency (SKOV3)

CCC(C(=O)NC(=O)NC(C)=O)c1ccccc1 (stereo not given)
inactive: max response (NIH3T3) -7.72% | outcome (HACAT) | Potency (MCC-13) | Potency (MCC-26) | Potency (MKL-1) | Potency (MKL-2) | Potency (UISO) | Potency (WaGa) | Potency (C33A) | Potency (CAOV3) | Potency (CASKI) | Potency (Es-2) | Potency (HeLa) | Potency (Hek293T) | Potency (JEG-3) | Potency (OV90) | Potency (PA-1)

CN1Cc2cc(C(=O)N3CCC(C4CCNCC4)CC3)ccc2N[C@@H](CC(=O)O)C1=O
inactive: max response (NIH3T3) 1.44% | outcome (HACAT) | Potency (MCC-13) | Potency (MCC-26) | Potency (MKL-1) | Potency (MKL-2) | Potency (UISO) | Potency (WaGa) | Potency (C33A) | Potency (CAOV3) | Potency (CASKI) | Potency (Es-2) | Potency (HeLa) | Potency (Hek293T) | Potency (JEG-3) | Potency (OV90) | Potency (PA-1) | Potency (SKOV3)

CN1CC(=O)N2[C@H](c3ccc4c(c3)OCO4)c3[nH]c4ccccc4c3C[C@@H]2C1=O
inactive: max response (NIH3T3) 3.47% | outcome (HACAT) | Potency (MCC-13) | Potency (MCC-26) | Potency (MKL-1) | Potency (MKL-2) | Potency (UISO) | Potency (WaGa) | Potency (C33A) | Potency (CAOV3) | Potency (CASKI) | Potency (Es-2) | Potency (HeLa) | Potency (Hek293T) | Potency (JEG-3) | Potency (OV90) | Potency (PA-1) | Potency (SKOV3)

Cc1nc(C2CCCCC2)c(-c2ccc(S(N)(=O)=O)c(F)c2)o1
inactive: max response (NIH3T3) -12.8% | outcome (HACAT) | Potency (MCC-13) | Potency (MCC-26) | Potency (MKL-1) | Potency (MKL-2) | Potency (UISO) | Potency (WaGa) | Potency (C33A) | Potency (CAOV3) | Potency (CASKI) | Potency (Es-2) | Potency (HeLa) | Potency (Hek293T) | Potency (JEG-3) | Potency (OV90) | Potency (PA-1)
